Among all 3,600 compounds or so, about 100 (2.8%) were called active.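 How the source made its calls: active means inhibition above 30% at one or more concentrations, seen consistently on every test date; inconclusive means results that disagree between repeat test dates; inactive means the rest.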 These entries were drawn from the full list.
Assay: GST-antibody interaction or FRET quenching – biochemical, TR-FRET, artefact control for Vif-APOBEC3G degradation inhibitor project, dose response (AID 1117362);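 further: biotinylated GST protein used in place of GST-Vif 1-94 and biotin-A3G peptide; detects fluorescence quenchers or blockers of GST binding to anti-GST antibody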
Details: TR-FRET counter screen, biotin-GST/anti-GST signal; series mostly up to 100 µM

Row | Structure (SMILES) | IC50
1 | CCOc1ccc(-n2c(Cc3cc(=O)[nH]c(=O)[nH]3)nnc2SCC(=O)NC2CCCC2)cc1 | inactive
2 | CCOC(=O)N1CCN(C(=O)c2ccc3c(SCC(=O)O)c4c(nc3c2)CCC4)CC1 | inactive
3 | O=C(COC(=O)/C=C/c1ccco1)Nc1ncc(C(F)(F)F)cc1Cl | inactive
4 | COC(=O)C1=C(N)OC2=C(C(=O)CCC2)C1c1cccs1 (stereo unspecified) | inactive
5 | CCN1CCN(C2=NC(=O)/C(=C/c3ccc(C)o3)S2)CC1 | inactive
6 | O=C(CCCCCN1C(=O)CCC1=O)Nc1ccc(Cl)c(C(F)(F)F)c1 | inactive
7 | COc1ccc2c(c1)c(=O)oc1cc(OCC(=O)N3CCC(C)CC3)ccc12 | inactive
8 | C/C(N)=C(/C#N)C(=O)CSc1nnc(NC(C)C)s1 | inactive
9 | COC(=O)COc1ccc(S(=O)(=O)Nc2cc(OC)ccc2OC)cc1 | inactive
10 | CC1CCCN(C(=O)CN2CCN(C(=O)c3ccco3)CC2)C1 (stereo unspecified) | inactive
11 | Cc1nc2ncccn2c1-c1csc(NCc2ccco2)n1 | inactive
12 | CCOC(=O)Cn1nnnc1C(C(C)C)N(Cc1cc2c(C)cc(C)cc2[nH]c1=O)C1CCCC1 (stereo unspecified) | inactive
13 | C[c-]1[c-](C)[c-](C)[c-](C)[c-]1C.[Fe].c1cc2nccc(N3CCCC3)[c-]2c1 (stereo unspecified) | 28 µM (active)
14 | C=CC(=O)N1C/C(=C/c2ccc(F)cc2)C(=O)/C(=C\c2ccc(F)cc2)C1 | inactive
15 | COc1cc(CC(=O)OCC(=O)Nc2cccc([N+](=O)[O-])c2)cc(OC)c1OC | inactive
16 | CC(=O)C1=C(C)NC(C)=C(C(C)=O)C1c1cccs1 | inactive
17 | O=C(O)Cc1ccc(N=Nc2c(O)c(C(=O)O)cc3ccccc23)cc1 | inactive
18 | Cc1cc(S(=O)(=O)N(Cc2ccccn2)Cc2ccco2)ccc1-n1cnnn1 | inactive
19 | CCOC(=O)c1sc2nc(CC(=O)OC)nc(NCc3ccco3)c2c1C | inactive
20 | COC(=O)\C(C(C)=O)=C(/C=C/C=C/C=C/N(C)C)N(C)C | inactive
21 | CSc1nc(N(CCO)CCO)c2sc3nc(-c4ccco4)c4c(c3c2n1)CCC4 | inactive
22 | Cc1ccc(C)c(-n2c(Cc3cc(=O)[nH]c(=O)[nH]3)nnc2SC(C)C)c1 | inactive
23 | O=C(O)c1ccc(Cl)c2c1C1C=CCC1C(c1ccccn1)N2 (stereo unspecified) | inactive
24 | CN(CCc1ccccc1)C(=O)c1ccc(NC(=O)Cc2ccc(NC(=O)C3CCN(C(=O)CCc4ccccc4)CC3)cc2)cc1 | inactive
25 | O=C(NCCc1c[nH]c2ccccc12)c1ccc(S(=O)(=O)NCc2ccco2)cc1 | inactive
26 | COCCCNC(=O)/C(C#N)=C/c1ccc(OCC(=O)O)c(OC)c1 | inactive

From PubChem BioAssay AID1117362 (Southern Research Institute, 2015)
